According to the supplement of paper PMC11732987, “Enantioselective OTUD7B fragment discovery through chemoproteomics screening and high-throughput optimisation” (Communications Chemistry, 2025):

Legend:
Test in all cases: log2 ratio of Biotin-Ahx-Ub-VS probe labelling (fragment/DMSO); higher = less target engagement (more negative = stronger competition), active = hit call of the paper (q ≤ 0.05, log2 ratio ≤ -1)
Conditions in all cases: compound concentration: 200 uM; treatment time: 3 h
USP19 = target: T1, USP19 (UniProt O94966)
T1 sequence (whole entry): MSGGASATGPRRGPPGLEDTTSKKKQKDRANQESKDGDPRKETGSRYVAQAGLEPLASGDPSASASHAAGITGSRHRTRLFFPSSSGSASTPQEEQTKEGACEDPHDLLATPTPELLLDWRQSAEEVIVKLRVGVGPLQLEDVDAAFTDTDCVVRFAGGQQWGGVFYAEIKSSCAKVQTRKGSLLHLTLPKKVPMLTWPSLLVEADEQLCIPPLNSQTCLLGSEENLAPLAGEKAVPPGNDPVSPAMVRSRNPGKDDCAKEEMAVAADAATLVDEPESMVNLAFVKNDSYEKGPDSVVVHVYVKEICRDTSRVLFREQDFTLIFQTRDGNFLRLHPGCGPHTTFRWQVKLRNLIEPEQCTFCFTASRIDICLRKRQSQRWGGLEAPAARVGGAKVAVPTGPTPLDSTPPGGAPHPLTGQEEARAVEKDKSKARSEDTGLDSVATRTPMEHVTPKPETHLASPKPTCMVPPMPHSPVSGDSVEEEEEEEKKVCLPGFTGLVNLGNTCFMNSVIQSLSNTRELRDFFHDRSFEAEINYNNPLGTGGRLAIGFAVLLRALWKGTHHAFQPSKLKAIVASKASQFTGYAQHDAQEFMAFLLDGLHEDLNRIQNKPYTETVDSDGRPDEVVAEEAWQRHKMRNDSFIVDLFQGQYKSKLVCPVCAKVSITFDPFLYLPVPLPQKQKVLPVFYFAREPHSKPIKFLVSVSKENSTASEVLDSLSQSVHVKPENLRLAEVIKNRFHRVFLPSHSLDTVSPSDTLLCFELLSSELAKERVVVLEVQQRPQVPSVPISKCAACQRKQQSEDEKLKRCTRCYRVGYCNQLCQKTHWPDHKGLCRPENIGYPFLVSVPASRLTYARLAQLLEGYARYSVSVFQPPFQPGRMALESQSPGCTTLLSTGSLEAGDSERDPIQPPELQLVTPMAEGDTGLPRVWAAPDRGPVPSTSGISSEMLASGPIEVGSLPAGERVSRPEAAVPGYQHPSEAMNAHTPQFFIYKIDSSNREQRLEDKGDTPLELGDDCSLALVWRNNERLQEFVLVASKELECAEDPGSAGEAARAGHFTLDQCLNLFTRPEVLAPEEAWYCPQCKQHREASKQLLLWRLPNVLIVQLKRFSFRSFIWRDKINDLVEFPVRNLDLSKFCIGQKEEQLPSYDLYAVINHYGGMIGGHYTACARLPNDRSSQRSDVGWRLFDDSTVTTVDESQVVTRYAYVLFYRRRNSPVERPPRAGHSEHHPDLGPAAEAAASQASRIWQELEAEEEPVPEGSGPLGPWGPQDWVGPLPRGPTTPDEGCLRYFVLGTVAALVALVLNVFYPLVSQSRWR
Method in brief: (§1)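 HEK293T lysate (495 µg per sample, in Tris/CHAPS/IGEPAL buffer with protease inhibitors) was treated in triplicate with fragment at 200 µM or with DMSO for 3 h. It was then treated with Biotin-Ahx-Ub-VS (0.5 µM final) for 1 h. Labelled DUBs were NeutrAvidin-enriched, digested with LysC and trypsin, and run by diaPASEF LC-MS/MS. Spectronaut label-free quantities were global-median-normalised. Values are average log2 ratios fragment/DMSO by unpaired t-test, using proteins with ≥2 unique peptides.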

USP22 = target: T2, USP22 (UniProt Q9UPT9)
T2 sequence (whole entry): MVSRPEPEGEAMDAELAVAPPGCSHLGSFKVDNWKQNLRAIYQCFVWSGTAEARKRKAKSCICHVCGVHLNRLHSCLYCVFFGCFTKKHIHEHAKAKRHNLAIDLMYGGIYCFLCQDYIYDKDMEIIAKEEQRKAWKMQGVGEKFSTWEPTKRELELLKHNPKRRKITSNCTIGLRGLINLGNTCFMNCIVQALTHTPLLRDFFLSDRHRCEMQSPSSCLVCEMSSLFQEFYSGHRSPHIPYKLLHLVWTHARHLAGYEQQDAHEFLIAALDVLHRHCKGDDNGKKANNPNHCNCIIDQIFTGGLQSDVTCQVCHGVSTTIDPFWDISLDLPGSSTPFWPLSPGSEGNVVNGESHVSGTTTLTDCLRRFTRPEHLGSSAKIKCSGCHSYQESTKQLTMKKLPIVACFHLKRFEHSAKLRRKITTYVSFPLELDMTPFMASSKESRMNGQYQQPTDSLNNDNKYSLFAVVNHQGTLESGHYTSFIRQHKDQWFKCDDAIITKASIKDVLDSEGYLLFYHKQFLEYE
Method in brief: as §1

USP24 = USP24 (UniProt Q9UPU5)
Chain of USP24 (Q9UPU5 whole entry): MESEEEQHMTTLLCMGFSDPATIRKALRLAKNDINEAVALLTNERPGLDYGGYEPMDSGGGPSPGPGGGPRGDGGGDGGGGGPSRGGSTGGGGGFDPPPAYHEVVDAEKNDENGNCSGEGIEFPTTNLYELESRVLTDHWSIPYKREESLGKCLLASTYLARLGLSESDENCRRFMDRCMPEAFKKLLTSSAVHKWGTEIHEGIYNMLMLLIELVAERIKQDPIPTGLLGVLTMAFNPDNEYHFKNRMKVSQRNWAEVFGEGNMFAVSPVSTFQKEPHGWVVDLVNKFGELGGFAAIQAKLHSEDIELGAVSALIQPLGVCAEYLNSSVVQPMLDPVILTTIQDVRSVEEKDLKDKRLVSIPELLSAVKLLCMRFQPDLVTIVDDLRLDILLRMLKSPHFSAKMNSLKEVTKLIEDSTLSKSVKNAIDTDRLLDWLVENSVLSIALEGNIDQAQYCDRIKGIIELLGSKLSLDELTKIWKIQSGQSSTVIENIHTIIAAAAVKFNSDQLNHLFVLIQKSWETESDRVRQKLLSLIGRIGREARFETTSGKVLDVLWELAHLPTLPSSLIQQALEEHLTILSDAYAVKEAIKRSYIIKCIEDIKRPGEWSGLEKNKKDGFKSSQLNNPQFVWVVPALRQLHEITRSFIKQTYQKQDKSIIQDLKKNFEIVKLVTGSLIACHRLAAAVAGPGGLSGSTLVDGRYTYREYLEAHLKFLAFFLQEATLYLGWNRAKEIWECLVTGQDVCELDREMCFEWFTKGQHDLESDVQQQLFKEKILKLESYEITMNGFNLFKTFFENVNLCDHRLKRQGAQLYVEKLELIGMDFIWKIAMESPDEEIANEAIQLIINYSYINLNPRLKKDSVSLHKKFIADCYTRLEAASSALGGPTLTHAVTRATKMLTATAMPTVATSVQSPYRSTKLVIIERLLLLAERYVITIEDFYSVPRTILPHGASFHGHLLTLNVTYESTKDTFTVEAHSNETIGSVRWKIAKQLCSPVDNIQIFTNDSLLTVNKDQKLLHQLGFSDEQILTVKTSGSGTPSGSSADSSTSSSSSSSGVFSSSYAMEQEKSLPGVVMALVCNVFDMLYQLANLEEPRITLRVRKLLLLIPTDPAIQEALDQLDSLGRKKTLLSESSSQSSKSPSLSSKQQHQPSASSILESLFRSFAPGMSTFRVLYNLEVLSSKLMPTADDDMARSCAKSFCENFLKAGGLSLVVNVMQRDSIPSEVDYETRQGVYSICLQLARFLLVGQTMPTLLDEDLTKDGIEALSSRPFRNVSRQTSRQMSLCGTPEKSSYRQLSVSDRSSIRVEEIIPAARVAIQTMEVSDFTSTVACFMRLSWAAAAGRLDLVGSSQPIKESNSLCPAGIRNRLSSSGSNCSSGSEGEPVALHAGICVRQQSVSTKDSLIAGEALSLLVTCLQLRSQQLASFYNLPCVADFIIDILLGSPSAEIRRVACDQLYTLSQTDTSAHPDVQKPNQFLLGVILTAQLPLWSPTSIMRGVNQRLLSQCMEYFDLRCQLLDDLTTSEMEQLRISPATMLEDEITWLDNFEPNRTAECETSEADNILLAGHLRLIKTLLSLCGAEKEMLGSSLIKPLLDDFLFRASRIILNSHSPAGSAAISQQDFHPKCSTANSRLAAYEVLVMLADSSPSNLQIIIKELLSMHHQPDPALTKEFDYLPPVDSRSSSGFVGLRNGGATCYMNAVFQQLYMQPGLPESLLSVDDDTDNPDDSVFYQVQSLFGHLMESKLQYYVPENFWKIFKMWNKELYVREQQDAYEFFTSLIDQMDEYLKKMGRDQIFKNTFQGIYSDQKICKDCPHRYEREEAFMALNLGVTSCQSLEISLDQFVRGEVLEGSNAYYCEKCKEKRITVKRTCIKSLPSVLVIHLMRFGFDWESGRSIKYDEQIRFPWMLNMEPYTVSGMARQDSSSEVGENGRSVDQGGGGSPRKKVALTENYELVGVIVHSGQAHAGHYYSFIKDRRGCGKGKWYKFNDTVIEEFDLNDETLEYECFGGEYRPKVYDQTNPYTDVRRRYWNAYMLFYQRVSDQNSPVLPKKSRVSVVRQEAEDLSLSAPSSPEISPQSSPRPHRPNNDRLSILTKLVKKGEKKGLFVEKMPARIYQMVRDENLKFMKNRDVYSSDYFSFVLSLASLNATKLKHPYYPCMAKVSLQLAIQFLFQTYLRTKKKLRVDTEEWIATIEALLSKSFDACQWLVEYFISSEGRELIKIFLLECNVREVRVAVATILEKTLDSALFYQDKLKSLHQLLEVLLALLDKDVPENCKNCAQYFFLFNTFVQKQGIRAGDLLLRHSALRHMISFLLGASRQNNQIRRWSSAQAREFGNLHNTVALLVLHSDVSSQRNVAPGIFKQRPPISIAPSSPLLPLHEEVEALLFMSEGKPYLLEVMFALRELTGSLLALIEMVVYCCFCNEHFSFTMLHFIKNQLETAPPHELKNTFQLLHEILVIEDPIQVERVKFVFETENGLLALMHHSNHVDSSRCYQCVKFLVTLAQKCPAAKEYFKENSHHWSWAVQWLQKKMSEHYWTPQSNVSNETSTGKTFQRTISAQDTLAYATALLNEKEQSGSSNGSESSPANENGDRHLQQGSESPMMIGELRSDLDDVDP
Method in brief: as §1

USP25 = target: T3, USP25 (UniProt Q9UHP3)
T3 sequence (whole entry): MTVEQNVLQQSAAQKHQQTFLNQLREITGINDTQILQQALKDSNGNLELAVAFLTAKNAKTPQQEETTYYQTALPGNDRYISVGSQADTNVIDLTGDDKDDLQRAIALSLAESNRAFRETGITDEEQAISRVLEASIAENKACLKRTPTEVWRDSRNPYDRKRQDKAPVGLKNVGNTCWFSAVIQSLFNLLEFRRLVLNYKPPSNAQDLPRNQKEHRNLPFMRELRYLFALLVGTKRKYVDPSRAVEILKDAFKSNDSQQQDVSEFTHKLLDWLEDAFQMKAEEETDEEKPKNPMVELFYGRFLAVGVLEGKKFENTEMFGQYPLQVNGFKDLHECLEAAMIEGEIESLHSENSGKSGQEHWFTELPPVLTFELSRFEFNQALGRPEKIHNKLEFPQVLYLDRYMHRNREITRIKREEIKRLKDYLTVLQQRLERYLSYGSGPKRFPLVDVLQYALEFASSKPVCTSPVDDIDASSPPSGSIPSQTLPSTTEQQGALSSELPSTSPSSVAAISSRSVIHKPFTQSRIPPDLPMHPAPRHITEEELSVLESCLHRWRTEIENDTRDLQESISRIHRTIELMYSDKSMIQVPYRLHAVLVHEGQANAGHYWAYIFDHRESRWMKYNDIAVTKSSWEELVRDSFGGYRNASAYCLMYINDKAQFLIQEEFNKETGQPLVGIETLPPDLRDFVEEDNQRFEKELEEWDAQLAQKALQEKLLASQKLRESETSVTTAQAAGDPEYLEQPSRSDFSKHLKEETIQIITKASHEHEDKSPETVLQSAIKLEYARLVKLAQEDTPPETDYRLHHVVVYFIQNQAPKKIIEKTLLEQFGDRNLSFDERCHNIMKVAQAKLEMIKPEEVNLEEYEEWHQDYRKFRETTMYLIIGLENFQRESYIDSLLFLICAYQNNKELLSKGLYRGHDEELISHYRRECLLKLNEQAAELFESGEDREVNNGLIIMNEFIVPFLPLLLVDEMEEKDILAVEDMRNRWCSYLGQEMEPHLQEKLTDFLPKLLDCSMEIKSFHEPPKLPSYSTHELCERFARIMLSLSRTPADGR
Method in brief: as §1

USP28 = target: T4, USP28 (UniProt Q96RU2)
T4 sequence (whole entry): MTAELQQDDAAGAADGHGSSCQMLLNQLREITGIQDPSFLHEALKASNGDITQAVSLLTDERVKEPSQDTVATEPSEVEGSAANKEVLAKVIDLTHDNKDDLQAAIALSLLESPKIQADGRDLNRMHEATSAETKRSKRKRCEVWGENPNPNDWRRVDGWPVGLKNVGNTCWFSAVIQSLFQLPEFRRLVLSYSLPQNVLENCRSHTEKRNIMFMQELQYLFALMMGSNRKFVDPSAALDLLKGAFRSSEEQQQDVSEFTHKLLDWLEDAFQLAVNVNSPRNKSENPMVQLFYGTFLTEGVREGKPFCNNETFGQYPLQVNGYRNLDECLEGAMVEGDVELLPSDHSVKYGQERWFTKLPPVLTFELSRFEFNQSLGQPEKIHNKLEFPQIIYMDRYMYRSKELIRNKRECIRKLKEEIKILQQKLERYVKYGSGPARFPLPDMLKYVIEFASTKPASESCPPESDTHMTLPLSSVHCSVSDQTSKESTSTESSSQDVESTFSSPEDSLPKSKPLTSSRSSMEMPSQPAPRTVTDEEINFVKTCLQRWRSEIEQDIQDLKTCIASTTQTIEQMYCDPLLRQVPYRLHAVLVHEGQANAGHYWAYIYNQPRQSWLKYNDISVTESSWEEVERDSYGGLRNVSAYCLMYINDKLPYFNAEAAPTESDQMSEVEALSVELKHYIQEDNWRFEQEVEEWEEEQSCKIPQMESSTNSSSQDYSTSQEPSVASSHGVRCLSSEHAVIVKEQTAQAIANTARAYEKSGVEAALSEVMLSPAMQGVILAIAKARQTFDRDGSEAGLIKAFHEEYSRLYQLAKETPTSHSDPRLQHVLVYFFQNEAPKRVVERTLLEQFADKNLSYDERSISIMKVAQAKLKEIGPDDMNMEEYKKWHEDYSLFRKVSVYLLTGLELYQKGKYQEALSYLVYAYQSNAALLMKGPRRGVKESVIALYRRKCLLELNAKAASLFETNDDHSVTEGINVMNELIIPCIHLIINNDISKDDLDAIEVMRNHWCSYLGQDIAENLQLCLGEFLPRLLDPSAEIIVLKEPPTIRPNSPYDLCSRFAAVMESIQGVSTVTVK
Method in brief: as §1

Measured: log2 ratio of Biotin-Ahx-Ub-VS probe labelling

Cc1ccccc1OCC(=O)N1CCN(C(=O)CCl)CC1
inactive: USP19 -0.401 | USP22 0.0214 | USP24 -0.309 | USP25 -0.0662 | USP28 -0.249
